DT40 TDP1 CPT – growth inhibition of DT40 Tdp1-/-;hTDP1 cells with camptothecin (screen for TDP1 inhibitors) | chicken DT40 Tdp1-/-;hTDP1 cells + 20 nM CPT, ATP luminescence, 48 h | Potency, µM (top dose mostly 46.2 µM), usual class: inhibitors | 12% of 420,000 active | AID 686979; note: nearly all actives have a fitted effect of over 55% in size
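Chicken DT40 Tdp1-/- cells stably complemented with human TDP1 were seeded at 400 cells/well in medium containing 20 nM camptothecin, exposed to pin-transferred compounds, and grown at 37 °C for at least 48 hr. Viability was read as ATP luminescence.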
KB-3-1 tox – KB-3-1 parental cell cytotoxicity; KB-3-1 viability, CellTiter-Glo ATP luminescence, 72 h; Potency, µM (highest dose often 46.1 µM), hits mostly cytotoxic; 1.4% of 400,000 active; AID 1347075; note: nearly all actives have a fitted effect of over 60% in size
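Viability of parental KB-3-1 cells, measured by CellTiter-Glo luminescence, followed a 72 h incubation at 37 °C with pinned compounds in phenol-red-free DMEM containing 10% FBS.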
TDP1 cell noCPT – qHTS for Inhibitors of human tyrosyl-DNA phosphodiesterase 1 (TDP1): qHTS in cells in absence of CPT; DT40 Tdp1-/- hTDP1 cells, no CPT, ATP luminescence, 48 h; Potency, µM (top dose mostly 46.2 µM), usual class: inhibitors; 15% of 420,000 active; AID 686978, 2013; note: nearly all actives have a fitted effect of over 55% in size
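Growth kinetics read by CellTiter-Glo luminescence after ≥48 hr at 37 °C. Cells: DT40 Tdp1-/- stably carrying human TDP1, 400 per well, compound exposure in the absence of CPT (DMSO vehicle).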
HT1080-NT tox – kills 2HG-producing HT-1080-NT fibrosarcoma cells; HT-1080-NT fibrosarcoma viability, CellTiter-Glo ATP luminescence, 48 h; Potency, µM (titrated, usually from 46.1 µM), most hits filed as cytotoxic; 1.6% of 360,000 active; AID 686970;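 note: NT is the 2HG producing partner of a matched IDH1 knockdown line; nearly all actives have a fitted effect of over 55% in size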
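Toxicity toward the 2HG-producing NT line was scored as %Activity, normalised to DMSO and no-cell wells, from CellTiter-Glo luminescence after 48 hours' treatment.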
KB-V1 cytotox – kills drug-selected multidrug resistant KB-V1 cells | KB-V1 MDR cells viability, CellTiter-Glo, 72 h | Potency, µM (highest dose often 46.1 µM), actives largely listed as cytotoxic | 3.4% of 400,000 active | AID 1347076; note: nearly all actives have a fitted effect of over 60% in size
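KB-V1 MDR subline cells in DMEM (phenol-red free, 10% FBS) exposed to compounds in qHTS concentration series for 72 h at 37 degrees C. Viability read by CellTiter-Glo luminescence; concentration-effect curves fitted after normalization and correction.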
HT1080 IDH1KD tx – kills HT-1080 cells with IDH1 knockdown; HT-1080 IDH1 knockdown viability, ATP luminescence, 48 h; Potency, µM (highest dose often 46.1 µM), hits mostly cytotoxic; 2% of 360,000 active; AID 686971
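In this qHTS, HT-1080 cells depleted of IDH1 are exposed for 48 h at 37 °C to compound titrations. Toxicity is scored from CellTiter-Glo luminescence, with DMSO as full viability and medium alone as none.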
Numbers stand for hits; . = inactive; ? = inconclusive; / = not tested or not shown. Hits are enriched below; roughly 19% of the tested compounds scored in any of these assays. Calls come from the whole dose curve; as a rule, active = well fitted curve in the direction sought with a large enough effect; inconclusive = small, poorly fitted or top-dose-only effect, or another doubt; inactive = no such curve, though single readings can be large; an effect the other way counts as inactive or inconclusive.

SMILES | DT40 TDP1 CPT | KB-3-1 tox | TDP1 cell noCPT | HT1080-NT tox | KB-V1 cytotox | HT1080 IDH1KD tx
COc1ccccc1NC(=O)N1CCc2[nH]c3ccc(Cl)cc3c2C1 | 20.6µM | ? | ? | ? | ? | ?
CN(C)c1cccc(-c2nnc(N3CCC(C(N)=O)CC3)s2)c1 | / | . | / | / | . | /
COc1cccc(CCNc2ncnc3sc(C(=O)N4CCOCC4)c(C)c23)c1 | . | / | . | / | / | /
CN(C)c1ccc(-c2nc(Nc3ccncc3)c3ccccc3n2)cc1 | 9.2µM | / | 5.8µM | / | / | /
N=c1n(CCN2CCCC2)c2ccccc2n1CC(O)c1ccco1 (stereo unspecified) | . | . | . | . | . | .
COc1ccc(-c2cn3nc(N4CCC(C(=O)NCc5ccc(F)cc5)CC4)sc3n2)cc1 | . | . | ? | / | . | /
O=C(NC1CCCc2ccccc21)C1CCN(S(=O)(=O)c2ccccc2)CC1 (stereo unspecified) | ? | . | ? | . | ? | .
c1cc(-c2cnc3cccnn23)c2cccnc2c1 | 9.2µM | . | ? | . | . | .
Fc1cccc(CSc2nc(NCCc3ccccc3)c3ccccc3n2)c1 | 16µM | / | 23µM | / | / | /
O=C(c1ccc(CS(=O)c2cccc(Cl)c2)o1)N1CCN(C2CCCCC2)CC1 (stereo unspecified) | . | . | . | . | . | .
Cc1cc(C)cc(-n2c(SCC(=O)Nc3ccccc3F)nc3c(oc4ccccc43)c2=O)c1 | 16µM | . | 7.3µM | / | . | /
COc1ccc(C(=O)C[n+]2ccccc2Cl)cc1 | ? | . | ? | / | . | /
COc1ccc(COC[C@H](C)[C@H](O)[C@@H](C)[C@H]2OC(=O)[C@@H]2C)cc1 | . | . | . | . | . | .
COc1ccc(N2C(=O)NC(NS(=O)(=O)c3ccccc3)(C(F)(F)F)C2=O)cc1 (stereo unspecified) | . | . | . | . | . | .
CC(=O)C1CCC2C3CC=C4CC(O)CC[C@@]4(C)C3CC[C@]12C (stereo partly specified) | . | / | . | / | / | /
COc1cc(/C=c2\s/c(=C(/C#N)C(=O)N3CCCC3)n(-c3ccccc3)c2=O)ccc1O | ? | . | 9.2µM | . | . | .
O=C(NNC(=O)C1CC(=O)N(Cc2ccccc2)C1)c1ccc(F)cc1 (stereo unspecified) | . | . | . | . | ? | .
CCc1c(C)nc2ncnn2c1N1CCN(S(=O)(=O)c2ccc(OC)cc2)CC1 | 3.66µM | . | 5.8µM | . | . | .
CC(=O)/C=C1\SC(CC(=O)O)C(=O)N1c1ccccc1 (stereo unspecified) | . | . | . | . | . | .
Cc1ccc(S(=O)(=O)NNc2ccccc2)cc1 | . | . | . | . | . | .
Cc1ccc(C)c(N2CCN(Cc3csc(C)c3C)CC2)c1 | ? | / | 15µM | / | / | /
CCOC(=O)c1sc(NC(=O)COc2ccccc2Cl)c(C(=O)OCC)c1C | . | . | ? | / | . | /
Cc1cc(/C=N/NC(=O)c2cccc(F)c2)c(C)n1-c1ccccc1 | ? | . | 29µM | . | . | .
C=CCN(c1ccccc1)S(=O)(=O)c1cccc(C(=O)Nc2cccc(C)n2)c1 | 18µM | . | 23µM | . | ? | .
Cc1ccc2nc3c(c(Nc4cccc(O)c4)c2c1)CCC3 | ? | ? | ? | 18µM | ? | ?
SMILES | DT40 TDP1 CPT | KB-3-1 tox | TDP1 cell noCPT | HT1080-NT tox | KB-V1 cytotox | HT1080 IDH1KD tx
COc1ccccc1CNC(=O)CC(c1ccc(OC)c(OC)c1)N1Cc2ccccc2C1=O (stereo unspecified) | . | . | ? | / | ? | /
COc1cc(/C=C2/SC(=O)NC2=O)ccc1OC(=O)c1ccco1 | 16µM | 10µM | 16µM | . | ? | .
Cc1ccc2onc(CC(=O)N3CCN(c4cccc(C)c4C)CC3)c2c1 | ? | . | ? | / | . | /
Cc1ccc(C(=O)Nc2cccc(-c3ccc(N4CCOCC4)nn3)c2)cc1[N+](=O)[O-] | 10µM | . | ? | . | . | .
CN(Cc1ccn[nH]1)C(=O)C1CCC(=O)N(Cc2cccc(C(F)(F)F)c2)C1 (stereo unspecified) | . | . | . | . | ? | .
CCCOc1ccccc1N/C(=N\S(=O)(=O)c1ccc(C)cc1)Nc1nc(C)cc(C)n1 | ? | . | 15µM | . | ? | .
Cc1ccc(S(=O)(=O)Nc2cccc(-c3ccc4nncn4n3)c2)cc1 | 1.8µM | 3.7µM | 2.3µM | 4.6µM | 16µM | 3.3µM
CCn1cc(CN2CCC(C(=O)Nc3ccc(Oc4cccnc4)cc3)CC2)cn1 | . | . | . | . | . | .
Cc1ccc(SCC(=O)Nc2ccc3oc(-c4cccc(C)c4)nc3c2)cc1 | ? | . | 15µM | / | . | /
COc1ccc(-c2c(-c3ccccc3OC)sc3ccccc23)cc1OC | ? | ? | . | . | ? | .
COc1ccccc1C(=O)Nc1nnc(SCc2cc(=O)c3ccccc3[nH]2)s1 | 15µM | . | 15µM | / | . | /
Nc1ncnc2c1ncn2[C@@H]1O[C@H](CNC(=O)[C@@H]2CCN2)[C@@H](O)[C@H]1O | . | . | . | . | . | .
COc1ccccc1CNC(=O)CCC1N=C2c3ccccc3N=C(SCC(=O)Nc3ccc(F)cc3)N2C1=O (stereo unspecified) | . | . | . | / | . | /
Cc1nc(C(N)=O)c(N)n1CCc1ccccc1 | . | . | . | . | . | .
O=[N+]([O-])c1cc(Cl)cc(/C=N\Nc2ccccn2)c1O | 5.2µM | ? | 5.2µM | ? | . | ?
Cc1cccc(OC(C)C(=O)Nc2ccccc2C(=O)N2CCCCC2)c1 (stereo unspecified) | ? | . | 13µM | . | . | .
Cc1onc(-c2ccccc2Cl)c1C(=O)O/N=C(\N)c1cccc([N+](=O)[O-])c1 | 23µM | . | 23µM | ? | ? | ?
CCC(=O)N1CCc2cc(Br)cc(S(=O)(=O)N3CCCC(C(=O)NCc4cccc(OC)c4)C3)c21 (stereo unspecified) | ? | . | ? | / | . | /

From PubChem BioAssay
